mHTT CaM bind: inhibitors of human mutant huntingtin-calmodulin interaction | P42858 | AlphaScreen His-mHTT/GST-CaM binding, luminescence | inhibition, % at 15 µM | 190,000 compounds, 3.6% hits | AID 1671202
Pf apPOL block: Pf-apPOL DNA polymerase inhibition. Recombinant Pf-apPOL, molecular beacon fluorescence, 1.5 h. inhibition, % at 10 µM. 210,000 compounds, 0.25% hits. AID 1794808
Each line names hits and unclear results; the compound was inactive in the other large screens; ! = not active in a repeat. An excerpt weighted towards active compounds, which were near 3.6% of everything screened. Rule as the data show it: active = inhibition above about 50%; inactive = the rest.

O=C1CCCC2=C1C(c1ccc(Cl)cc1)C1C(=O)c3ccccc3C1=N2 (stereo not drawn)	mHTT CaM bind 66
O=C(c1cccs1)N1CCCC(OCc2cc(F)cc(F)c2)C1 (stereo not drawn)	none
CC1(C)C(C=C(Cl)Cl)C1C(=O)Nc1cccc([N+](=O)[O-])c1 (stereo not drawn)	mHTT CaM bind 72!
O=C(Nc1cc(-c2cccnc2)no1)c1ccc(F)cc1	none
CCOc1cccc2cc(C(N)=O)c(=Nc3ccc(C#N)cc3)oc12	none
CCOC(=O)C1CCc2sc(NC(=O)C3CN(c4nc5ccccc5s4)C3)nc21 (stereo not drawn)	none
CC1(C)C(=O)OC(c2ccc([N+](=O)[O-])cc2)C2(CCCCC2)C1=O (stereo not drawn)	none
O=C1CSC(c2cccc([N+](=O)[O-])c2)N1c1ccc(Oc2ccccc2)cc1 (stereo not drawn)	mHTT CaM bind 78.0
C=CCc1ccc(OCC(O)CN2CCN(c3ccc(OC)cc3)CC2)c(OC)c1 (stereo not drawn)	mHTT CaM bind 51
COCCn1cc2c3c(cccc31)CN(C(=O)Nc1ccc(C)c(C)c1)CC2	none
O=C(NCc1ccc(F)cc1F)C1CCN(c2nccn3nc(-c4ccccc4)cc23)CC1	none
Cc1cc(C)n(-c2cc(N3CCN(S(=O)(=O)c4cc(F)ccc4C)CC3)nc(C)n2)n1	none
Cc1cccc(C(=O)NC(Nc2ccc([N+](=O)[O-])cc2)C(Cl)(Cl)Cl)c1 (stereo not drawn)	none
Cc1ccc(-c2nc(C3CCN(C(=O)COc4ccc(Cl)cc4C)CC3)no2)cc1	none
CCOc1nc(N=C(N)N)nc2c(C)cccc12	mHTT CaM bind 65
COc1cc(CN2CCN(c3cccc(C)c3C)CC2)cc(Br)c1O	mHTT CaM bind 55
CCOc1ccc(CN2CCc3nc(Nc4cccc(OC)c4)ncc3C2)cc1	none
Cc1nc2ccc(Cl)cc2c2c(N)c3ccccc3n12	mHTT CaM bind 56
COc1cc(Nc2ncc3c(n2)CCN(Cc2ccc(OC(C)C)cc2)C3)cc(OC)c1	none
COc1ccc(NC(=O)c2c(C)sc3c(C)c(C)[nH]c23)cc1	mHTT CaM bind 54
O=C(NNc1nc(-c2ccccc2)c2cc(Br)ccc2n1)C12CC3CC(CC(C3)C1)C2	none
COc1cc(OC)c(OC)cc1C=C1Oc2cc(OC(=O)C3CC3)ccc2C1=O	none
O=C(c1csc(N2CCN(c3ccc(Cl)cc3)CC2)n1)N1CCCC1	none
Cc1ccc(C(=O)CN2C(C(=O)c3ccccc3)=C(N(C)C)c3ccccc3S2(=O)=O)c(C)c1	mHTT CaM bind 55
O=c1c(NC2CCCCC2)nc2ccncc2n1Cc1ccccc1	none
CCOc1ccc(Nc2nc(-c3ccccn3)cs2)cc1	mHTT CaM bind 99
Cn1ccc2c(-c3cccc4ccccc34)cc3c(c21)C1CCC3C1 (stereo not drawn)	none
CS(=O)(=O)N(Cc1ccccc1)c1ccc(C(=O)N2CCN(c3ccc(F)cc3)CC2)cc1	none
O=C(O)CC(Cc1ccc(Cl)cc1)C(=O)Nc1cccc(C(F)(F)F)c1 (stereo not drawn)	none
O=C(/C=C1\Sc2ccccc2NC1=O)NCCCN1CCN(c2ccc(F)cc2)CC1	mHTT CaM bind 74.0
Cc1ccc(OC(=O)OCC(C)C)c(Br)c1	none
Cc1ccc(N2CCN(Cc3nc(C(=O)NC4CC4)co3)CC2)cc1	mHTT CaM bind 91.8
Cc1ccc(C)c(N2CCN(C(=O)CCC(=O)N3CCCn4nc(C)cc43)CC2)c1	none
Cc1ccc(C)c(CSc2nc(C3CCCCC3)c(C#N)c(=O)[nH]2)c1	Pf apPOL block 73 (no result: mHTT CaM bind)
CCOc1ccc(/C=C2\C(=O)Nc3ccc(F)cc32)cc1	none
Cc1nc(NCc2ccc3c(c2)OCO3)nc(NCc2ccco2)c1[N+](=O)[O-]	none
N=c1c(C(=O)NCc2ccco2)cc2c(=O)n3ccccc3nc2n1Cc1cccnc1	none
COc1cc(/C=C2/SC(c3ccccc3)=NC2=O)cc(Br)c1O	mHTT CaM bind 96
O=[N+]([O-])c1ccccc1CNc1ccc2c(c1)CCC2	mHTT CaM bind 94
Cc1cc(=O)n2ccc(CN3CCCCC3)c(O)c2n1	mHTT CaM bind 92
COc1ccc(C2CC(c3ccccc3)Nc3nnnn32)cc1 (stereo not drawn)	none
COc1ccc(C2C(C(=O)Nc3ccc(F)cc3Cl)c3ccccc3C(=O)N2C)cc1 (stereo not drawn)	none
CCCCC[C@H]1CN(CCCC)C(=O)[C@@H]1CC(=O)NCc1ccccc1	none
CCOc1ccc(NC(=O)C2CCCN(c3cnn(Cc4ccccc4)c(=O)c3)C2)cc1 (stereo not drawn)	none
COc1cccc(Oc2coc3cc(OC(=O)c4ccccc4)ccc3c2=O)c1	none
COc1ccc(CNc2nc(-c3ccc(C)cc3)nnc2C)cc1	none
COc1ccc(NC(=O)CN(C)S(=O)(=O)c2ccc3[nH]c4c(c3c2)CCCC4)cc1	mHTT CaM bind 56
CC(C)CNC(=O)c1cnc(-c2ccccc2)nc1N1CCSCC1	none

Screening results deposited in PubChem by University of Kansas High Throughput Screening Laboratory.
